Assay outcomes deposited in PubChem BioAssay by several laboratories.
Lmaj promast – reduces viability of Leishmania major promastigotes; resazurin fluorescence viability; inhibition, % at 10 µM; hit rate 9% among 200,000; in the data active means inhibition above about 50%;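 further: promastigotes grown with compound for 44 hours at 28 °C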
Calpain2 inh – blocks pig calpain II enzyme activity; hit rate 0.37% among 220,000; inhibition, % at 16 µM; purified calpain II, fluorogenic peptide substrate, 30 min; AID 1236;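 active means inhibition above about 50%, limit read from the data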
KCC2 mod – modulators of human KCC2 chloride dependent transport | KCC2 cells, thallium flux FluoZin-2 fluorescence | B-score of Tl+ flux slope (higher = more flux/activation; lower = inhibition) at 10 µM | Q9H2X9 | hit rate 2.2% among 190,000;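 active means thallium flux slope and its plate-corrected score both differing from the plate sample mean at a set confidence after two filtering rounds, in either direction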;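 further: slope of fluorescence scaled to starting intensity during 10 to 20 s after thallium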
Target sequence (Q9H2X9 whole entry, looked up): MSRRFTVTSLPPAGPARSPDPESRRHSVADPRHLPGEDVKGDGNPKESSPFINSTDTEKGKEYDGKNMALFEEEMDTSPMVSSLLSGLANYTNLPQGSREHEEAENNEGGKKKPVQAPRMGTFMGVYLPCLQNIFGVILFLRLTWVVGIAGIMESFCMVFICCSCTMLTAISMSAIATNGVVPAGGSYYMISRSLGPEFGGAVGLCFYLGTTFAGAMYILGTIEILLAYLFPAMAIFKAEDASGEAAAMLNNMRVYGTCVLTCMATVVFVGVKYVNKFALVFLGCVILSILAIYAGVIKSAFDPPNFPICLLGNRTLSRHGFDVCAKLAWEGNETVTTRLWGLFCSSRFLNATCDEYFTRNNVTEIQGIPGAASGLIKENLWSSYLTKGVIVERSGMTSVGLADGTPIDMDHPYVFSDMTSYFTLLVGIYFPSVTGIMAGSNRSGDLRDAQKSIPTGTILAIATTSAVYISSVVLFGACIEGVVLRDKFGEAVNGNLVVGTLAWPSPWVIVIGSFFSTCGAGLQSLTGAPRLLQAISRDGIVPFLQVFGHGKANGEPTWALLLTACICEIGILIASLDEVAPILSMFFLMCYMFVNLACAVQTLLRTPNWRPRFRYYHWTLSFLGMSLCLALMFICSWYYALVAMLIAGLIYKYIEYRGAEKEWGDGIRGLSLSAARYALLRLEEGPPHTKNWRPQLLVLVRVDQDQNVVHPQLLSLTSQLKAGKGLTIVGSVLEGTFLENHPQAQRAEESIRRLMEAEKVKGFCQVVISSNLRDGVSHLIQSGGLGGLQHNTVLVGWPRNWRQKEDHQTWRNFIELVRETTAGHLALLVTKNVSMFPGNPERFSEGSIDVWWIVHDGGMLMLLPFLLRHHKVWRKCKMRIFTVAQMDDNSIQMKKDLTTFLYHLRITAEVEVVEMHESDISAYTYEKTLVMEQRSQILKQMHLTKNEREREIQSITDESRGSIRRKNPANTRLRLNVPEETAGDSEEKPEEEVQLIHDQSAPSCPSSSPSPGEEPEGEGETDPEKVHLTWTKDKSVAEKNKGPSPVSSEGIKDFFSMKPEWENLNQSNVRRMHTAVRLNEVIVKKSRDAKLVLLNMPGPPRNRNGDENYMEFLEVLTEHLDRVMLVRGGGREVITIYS
WT yeast gro inh – growth inhibition of WT yeast, mitochondrial fusion screen; mitochondrial fusion phenotypic screen, WT strain; inhibition, % at 10 µM; hit rate 2.1% among 190,000; AID 1362; in the data active means inhibition above about 58%; tested in S. cerevisiae
ROMK primary – modulates human ROMK potassium channel activity. P48048. Tet-inducible ROMK, thallium flux fluorescence; actives lie on both sides. AID 1918. hit rate 2% among 130,000. B-score at 10 µM;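 active means signal ratio slope over the read window, or its plate-corrected B-score, at least 3 SD from the plate mean, either direction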;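 further: B-score of the F/F0 ratio slope over 7 to 12 s after thallium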
ROMK hit retest – human ROMK channel modulation, retest confirmation | ROMK thallium flux, fluorescence ratio; stronger effect = lower value | shares compounds with ROMK primary | normalized thallium flux (F/F0 slope) at 10 µM | hit rate 54% among 3,000 | AID 1917;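 active means Flux at 10 µM at least 3 SD below or above vehicle control mean in one or both replicates; inconclusive means no clear call, values can overlap the other calls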
* marks the source's active call; other numbers are inactive results; i = inactive; ? = inconclusive; . = no result given. Hits are enriched below; roughly 12% of the tested compounds scored in any of these assays.

SMILES	Lmaj promast	Calpain2 inh	KCC2 mod	WT yeast gro inh	ROMK primary	ROMK hit retest
OCCC1CN(Cc2ccccc2-c2ccco2)CCN1C1CCCC1 (centres undefined)	39.5	1.7	-2.92	11.6	-3.97*	0.0506*
Cc1cccc(NC(=O)c2ccc(COc3ccc4ccccc4c3)o2)n1	-0.5	-8.8	-0.0838	36.3	-0.24	.
NCCc1c(-c2ccccc2)n(-c2ccccc2)c2ccccc12	100.6*	-41.4	0.116	87.0*	-3.39*	0.061*
O=C(c1ccccc1)c1c[nH]c(C(=O)NNc2cccc(Cl)n2)c1	7.7	28.9	-0.187	-3.0	2.02*	0.0736
Clc1ccc(-c2c[n+](Cc3ccc(Br)cc3)c3n2CCCCC3)cc1	.	-0.7	-0.974	.	-4.18*	0.0754
O=C1N/C(=C/c2ccc(N3CCOCC3)o2)C(=O)N1c1cccc(Cl)c1	2.5	-38.6	-2.28	7.5	-4.88*	0.0387*
CCOC(=O)Cn1c(=N)n(CCOc2ccc(OC)cc2)c2ccccc21	-0.9	-3.1	-0.0934	5.1	-2.62*	0.0601*
COC(=O)c1sc2ccccc2c1NC(=O)c1ccc(S(=O)(=O)N2CCC(C)CC2)cc1	6.9	-52.8	-0.0311	6.9	.	.
COc1ccc(C(=O)n2cc(C(=O)c3cc(C)ccc3O)cn2)cc1	-10.7	-3.8	-1.95	8.2	0.131	.
COC(=O)c1c(C)oc2ccc(NS(=O)(=O)c3cccs3)cc12	0.3	-31.2	-0.0612	2.6	-4.01*	?
CN(C)c1ccc(NC(=O)c2cn(-c3ccccc3)nc2-c2cccs2)cc1	5.8	-39.5	-0.392	22.1	-0.0619	.
CC1=C(C(=O)OCc2ccccc2)C(/C=C/c2ccccc2)N2C(=O)CCSC2=N1 (centres undefined)	74.8*	8.5	-0.896	32.8	-4.92*	0.0829
Cc1cccc(OCCCCNCc2ccccc2)c1	89.3*	24.7	-1.75	31.7	-1.33*	0.0617*
Cc1ccc2[nH]c(-c3cccc(F)c3)cc(=O)c2c1	1.6	-37.2	-0.0492	-1.9	3.07*	0.0834
N#Cc1nc(COc2cccc(Cl)c2)oc1N1CCN(c2ccccc2)CC1	-4.1	30.3	0.25	-11.1	-0.933	.
O=C(Cn1ccc2ccccc2c1=O)NCCC(=O)N1CCN(c2cccc(C(F)(F)F)c2)CC1	-1.9	-19.6	-3.07	-11.0	.	.
CCOc1cc(C(=O)NCC(=O)N/N=C/c2sccc2C)cc(OCC)c1OCC	2.7	8.9	1.67	-4.6	0.0857	.
COc1ccc(-c2c(NC(=O)c3ccco3)n(C)c3ccccc3c2=O)cc1	-6.0	16.7	0.645	2.7	3.75*	0.0793
O=C(c1ccncc1)c1ccc(N2CCN(C3CC(=O)N(Cc4cccs4)C3=O)CC2)cc1 (centres undefined)	18.4	-4.7	-1.67	-10.7	.	0.06*
Cc1cccc(-n2cc(-c3ccccc3)c3c(N4CCOCC4)ncnc32)c1	14.8	26.9	0.0117	7.1	0.26	.
Cc1c(NC(=O)/C(C#N)=C/C2CC=CCC2)c(=O)n(-c2ccccc2)n1C (centres undefined)	0.5	28.2	-0.118	-3.6	-4.97*	0.0431*
COc1cc(C2C3=C(Nc4nc(N)[nH]c(=O)c42)c2ccccc2C3=O)ccc1O (centres undefined)	.	-34.5	0.0312	.	.	.
COc1ccc(C(=O)NC(C(=O)NCCc2ccc3c(c2)OCCO3)C(C)C)cc1 (centres undefined)	3.9	9.6	-0.011	-9.1	0.132	.
CCOc1c(Br)ccc2c1sc1nc[nH]c(=O)c12	1.5	-3.0	0.00858	-2.1	.	.
CN(C(=O)Nc1cccc(C(F)(F)F)c1)C1CCCCC1	.	8.3	-0.813	.	.	.
SMILES	Lmaj promast	Calpain2 inh	KCC2 mod	WT yeast gro inh	ROMK primary	ROMK hit retest
COc1ccc(S(=O)(=O)Nc2ccc(F)c(F)c2)cc1Cl	5.9	20.3	0.175	8.1	-3.2*	0.0586*
O=C(C[n+]1cc2ccccc2c2ccccc21)c1ccccc1	99.3*	-44.6	-0.308	14.1	-3.84*	0.0571*
COc1ccccc1/C=N/N1C(=O)C(CC(=O)Nc2ccc([N+](=O)[O-])cc2OC)SC1=Nc1cccc(C)c1C (centres undefined)	25.2	-83.2	0.232	-27.9	2.75*	0.0887
COc1ccccc1C1NC=C([N+](=O)[O-])C=C1[N+](=O)[O-] (centres undefined)	28.9	12.7	-3.52	8.0	.	0.0513*
NC(=O)c1ccc(NC(=O)CSc2nnc(-c3ccncc3)n2Cc2ccco2)cc1	.	-7.0	-0.165	.	0.00629	.
COC(=O)Oc1ccc(/C=N/NC(=O)CSCc2ccccc2Br)cc1OC	41.1	-9.5	0.588	.	.	.
CCN1CCN(CCNC(=O)c2cn(C(C)c3ccccc3F)nn2)CC1 (centres undefined)	-3.0	-27.3	2.8	-9.8	.	.
CCC(=O)Oc1ccc2c(c1)O/C(=C\c1ccco1)C2=O	.	-210.8	i	.	-7.38*	0.0505*
CCOC(=O)N1CCN(C(=O)c2cc3c(s2)-c2ccc(Cl)cc2S(=O)(=O)C3)CC1	-3.6	-12.9	-0.921	-6.8	0.714	.
Cc1cc(C)c2c(=O)cc(C(F)(F)F)oc2n1	-4.7	-32.0	-0.126	-4.5	0.875	.
CCOC(=O)N1CCC(NC(=O)CCC(=O)c2ccccc2)CC1	-8.1	21.1	0.698	-12.0	.	.
COC(=O)c1cnn(-c2ccccc2)c1-n1cccc1C=O	-1.4	-6.2	-0.13	-11.1	-5.74*	0.0767
COc1ccc(N2CCN(CC(O)COc3ccc4c(c3)CCC4)CC2)cc1 (centres undefined)	92.0*	18.5	.	-4.0	-4.52*	0.0613*
CCOC(=O)C1CCN(c2ncnc3c2oc2ccc(Cl)cc23)CC1	-4.0	-53.3	.	62.0	0.0313	.
C=C1C(=O)C=C2CN(C(=O)c3ccccc3)[C@@](Cc3ccc(F)cc3)(C(=O)OC)[C@@H]12	100.4*	-41.4	-1.07	73.6*	-4.4*	0.0496*
O=C1CC(Cc2ccccc2)C(=O)N1c1ccccn1 (centres undefined)	.	-20.8	0.203	.	1.06	.
Clc1ccc(OCCCNCc2ccccc2)c(Br)c1	91.4*	8.3	-0.984	35.9	-2.95*	0.0635*
CCOC(=O)C1=C(C)N=C2SCCC(=O)N2[C@@H]1/C=C/c1ccccc1	-1.2	14.3	0.591	7.1	.	.
CN(C)CCNC(=O)c1cccc(S(=O)(=O)Nc2ccccc2F)c1	-1.8	11.0	0.332	3.7	-0.0419	.
COc1ccc(OCC(=O)N/N=C\c2ccco2)cc1	-2.5	24.4	0.114	1.3	0.474	.
Cc1ccn2cc(C(=O)Nc3nnc(C)s3)nc2c1	-2.8	-94.5	0.0794	4.9	.	.
O=C(NCc1cccnc1)/C(=C\c1ccc(-c2cccc(Cl)c2)o1)S(=O)(=O)c1ccccc1	100.3*	-113.0	-0.227	0.5	-4.79*	0.0501*
CC(C)OC(=O)c1c(NC(=O)CCn2nnc3ccccc32)sc2c1CCCC2	28.0	-36.6	-0.499	-16.5	.	.
CCOC(=O)C1CCCN(Cc2ccc(O)c(OC)c2)C1 (centres undefined)	-2.4	6.6	0.0055	17.7	.	.
CSc1nccc(Oc2cccc(C#N)c2)n1	41.7	-9.4	0.585	-4.1	-0.00142	.
COc1cccc(OCC(Cn2c(C)nc3ccccc32)OC(C)=O)c1 (centres undefined)	12.3	-22.8	-0.673	-6.3	-0.546	.
COc1ccc(C2/C=C\CN(C(=O)NC34CC5CC(CC(C5)C3)C4)CC(=O)N2Cc2ccc(F)cc2)cc1 (centres undefined)	.	-44.9	0.888	.	.	.
